Among all 330,000 compounds or so, about 300 (0.091%) were called active. Inconclusive results (about 4%) are left out. The full list was thinned out, with actives kept by preference. Values without a mark were called inactive. The call rests on the fitted dose curve; in most records, active means well fitted inhibition curve with a large enough effect; inconclusive means small, poorly fitted or top-dose-only effect, or effect the other way, or another doubt; inactive means no such curve, though single readings can be large or run the other way.
Molecular target: Lysosomal acid glucosylceramidase (Homo sapiens) (UniProt P04062)
Assay: qHTS Assay for Inhibitors and Activators of N370S glucocerebrosidase as a Potential Chaperone Treatment of Gaucher Disease;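 further: 0% = full enzyme activity and -100% = no enzyme basal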
Details: N370S GC spleen homogenate, 4MU-glucoside fluorescence; series mostly up to 59.4 µM
From the text: NIH Chemical Genomics Center [NCGC]
NIH Molecular Libraries Probe Production Centers Network [MLPCN]
Assay Submitter (PI): Wei Zheng
Glucocerebrosidase (GC) catalyzes the hydrolysis of beta-glucocerebroside to glucose and ceramide in lysosomes. Mutations in the glucocerebrosidase gene result in Gaucher disease, an autosomal recessive lysosomal storage disorder. Many of the mutations encountered in patients with Gaucher disease are missense alterations that may cause misfolding, decreased stability and/or mistrafficking of this lysosomal protein. […] These inhibitors include iminosugar analogs and three non-iminosugar inhibitors identified from a previous HTS of 62,000 compounds with the wild type recombinant enzyme. However, the enhancement of enzyme activity by the chaperone action of an enzyme inhibitor must be balanced against the direct inhibition of the enzyme. An enzyme activator could also function as a chaperone by binding to the enzyme and helping to correct its misfolding and mistrafficking. While activators for GC have not yet been identified, they may have better therapeutic potential than inhibitors. Therefore the discovery and development of chemical activators may provide a new strategy for the chaperone therapy.
We have optimized a new assay using N370S mutant GC derived from the spleen of a Gaucher patient. […] In addition, the MLPCN compound library has expanded, which increases the chance of finding new and better probes.
NCGC Assay Protocol Summary:
This is a fluorogenic enzyme assay with 4-methylumbelliferyl-beta-D-glucopyranoside as the substrate and N370S glucocerebrosidase from human spleen homogenate as the enzyme preparation. Upon the hydrolysis of this fluorogenic substrate, the resulting product, […] which can be detected by a standard fluorescence plate reader. Data were normalized to the controls for basal activity (without enzyme) and 100% activity (with enzyme). The AC50 values were determined from concentration-response data modeled with the standard Hill equation.
Assay buffer: 50 mM citric acid (titrated with potassium phosphate to pH 5.0), 100 mM potassium chloride, 10 mM sodium chloride, 1 mM magnesium chloride, 0.01% Tween-20.
1536-well assay protocol:
(1) Add 2 ul/well of spleen homogenate (27 ug final)
(2) Add 23 nL compounds in DMSO solution. The final titration was 0.5 nM to 58 uM.
(3) Add 2 ul of substrate (1 mM final)
(4) Incubate at 37C for 40 min.
(5) Add 2 ul stop solution (1M NaOH and 1M Glycine mixture, pH 10)
(6) Detect the assay plate in a ViewLux plate reader (PerkinElmer) with Ex=365 nm and Em=440nm.
Keywords: Glucocerebrosidase, beta-glucosidase, Gaucher Disease, pharmacological chaperone, chaperone therapy, high throughput screening, glucocerebrosidase inhibitor, MLSMR, MLSCN, NIH Roadmap, qHTS and NCGC

Compound	activity change, negative = inhibition
CCC(=O)c1ccc(OCC(=O)N(CC)CC2COc3ccccc3O2)cc1 (centres undefined)	inactive
CC1(C)OC(C(O)(c2ccccc2)c2ccccc2)C(C(O)(c2ccccc2)c2ccccc2)O1 (centres undefined)	-1.37% [at 12.8 µM]
CCCCN(CC(=O)Nc1cccc(S(=O)(=O)N2CCCC2)c1)Cc1nc2ccccc2c(=O)[nH]1	inactive
CC1CCN(C(=O)COC(=O)CCC(=O)c2cccs2)CC1	inactive
C=CCOC(=O)C(C(C)=O)C(NC(=O)OC)c1ccccc1 (centres undefined)	-15.4% [at 12.8 µM]
COc1ccccc1C(=O)Nc1ccc(C)c(S(=O)(=O)N2CCCCC2)c1	inactive
CCCCCCN(C(=O)CCCCCN1C(=O)NC(c2ccc(C(F)(F)F)cc2)C(C(=O)OCc2ccccc2)=C1C)C(C(=O)NCCCC)c1ccc(OCC(=O)OC)c(C(=O)OC)c1 (centres undefined)	inactive
Cc1ccc(C)c(NC(=O)C(c2ccccc2)N2CCN(CC(=O)NC3CC3)CC2)c1 (centres undefined)	inactive
CC(Nc1oc(-c2ccccc2)nc1-c1ccccc1)c1ccccc1 (centres undefined)	inactive
CC/C=C/C/C=C/C/C=C/CCCCCCCC(=O)OCC	inactive
COc1cccc([C@H]2Oc3ccc(OC)cc3/C(=N\OCC[C@@H]3C=C[C@H](OC(C)=O)[C@H](COC(C)=O)O3)[C@@H]2O)c1	10.4% [at 12.8 µM]
CC(O)[C@@H](N)C(=O)O (some centres undefined)	inactive
CCCCC/C=C\C/C=C\C/C=C\CCCCC(=O)NCC(=O)O	inactive
CCN(C(=O)COC(=O)CCOc1cccc(C)c1)c1c(N)n(Cc2ccccc2)c(=O)[nH]c1=O	inactive
Cc1cc(C)n2nc(C(=O)Nc3cccc(S(=O)(=O)N4CCOCC4)c3)nc2n1	inactive
c1ccc(Oc2ccccc2)cc1	inactive
CN1CCc2nc(-c3ccccc3)c(-c3ccccc3)cc2C1	-2.21% [at 12.8 µM]
CCCC[C@@H]1C[C@H]1C(NC(=O)c1ccco1)c1ccc(C(=O)OC)cc1 (some centres undefined)	inactive
O=C(COC(=O)c1ccccc1Cl)NC1CCCCCCC1	inactive
O=C(CN1CCCSc2ccccc21)N1CCN(S(=O)(=O)c2ccccc2)CC1	inactive
Cc1cc2nc3c(=O)[nH]c(=O)nc-3n(C[C@H](O)[C@H](O)[C@H](O)CO)c2cc1C	inactive
Fc1ccc(Cl)cc1-c1nc(Nc2ccncc2)c2nccnc2n1	inactive
CC(C)C[C@H](NC(=O)[C@H](O)[C@H](N)Cc1ccccc1)C(=O)O	inactive
C=C1/C(=C\C=C2\CCCC3(C)C2CCC3C(C)/C=C/C(O)C2CC2)CC(O)CC1O (centres undefined)	inactive
